# TGFb SMAD3 inh: inhibitors of TGF-b signaling | 410,000 tested, 1.2% active | HepG2 CAGA-GFP TGF-b/SMAD3 reporter, GFP fluorescence, 18 h; TGF-beta stimulated, 500 pg/mL final | Potency, µM (doses to about 46.1 µM), usual class: inhibitors; also: nearly all actives have a fitted effect of over 65% in size
#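 First, reporter cells (HEPG2 CAGA-GFP) rested 2 h at 37 degrees C. Next, compounds were pinned in and TGF-beta added to 500 pg/mL final. After 18 h, GFP was imaged per cell and summed per well.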
# IL1B secr inh: inflammasome signaling inhibition, IL-1 beta readout; THP-1 LPS/ATP IL-1B secretion, AlphaLISA, 16 h; stronger effect = lower value; activity change, % at 57.5 µM; 360,000 tested, 4.7% active; AID 743279; in the data active = activity change below about -50%; inconclusive = mostly about -30% to -49%
#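 Secreted IL-1B measured by AlphaLISA bead assay after 16 h compound exposure of THP-1 cells; compounds (final up to 57.5 uM) added 1 h before LPS (250 ng/mL) and ATP (1.25 mM) stimulation; lower signal means less secretion.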
# HepG2 viability: kills HepG2 cells in TGF-b inhibitor counter-screen | HepG2 CAGA-GFP viability, ATP luminescence, 18 h | Potency, µM (series often up to 46.1 µM), hits mostly cytotoxic | 410,000 tested, 0.76% active | AID 588856
#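 HepG2 CAGA-GFP cells (1000/well, DMEM with 1% FBS) received compound, then TGF-beta at 500 pg/mL final, and were incubated 18 hours at 37 degrees C. Viability was read by CellTiter-Glo luminescence. Media-only wells were set as complete cell-killing and DMSO as no toxicity.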
# TDP1 inh: TDP1 (human) enzyme inhibition | Potency, µM (top dose mostly 130 µM), hits mostly inhibitors | 350,000 tested, 0.28% active | recombinant TDP1, AlphaScreen DNA substrate cleavage; also: nearly all actives have a fitted effect of over 40% in size
# Target sequence (Q9NUW8 whole entry, looked up): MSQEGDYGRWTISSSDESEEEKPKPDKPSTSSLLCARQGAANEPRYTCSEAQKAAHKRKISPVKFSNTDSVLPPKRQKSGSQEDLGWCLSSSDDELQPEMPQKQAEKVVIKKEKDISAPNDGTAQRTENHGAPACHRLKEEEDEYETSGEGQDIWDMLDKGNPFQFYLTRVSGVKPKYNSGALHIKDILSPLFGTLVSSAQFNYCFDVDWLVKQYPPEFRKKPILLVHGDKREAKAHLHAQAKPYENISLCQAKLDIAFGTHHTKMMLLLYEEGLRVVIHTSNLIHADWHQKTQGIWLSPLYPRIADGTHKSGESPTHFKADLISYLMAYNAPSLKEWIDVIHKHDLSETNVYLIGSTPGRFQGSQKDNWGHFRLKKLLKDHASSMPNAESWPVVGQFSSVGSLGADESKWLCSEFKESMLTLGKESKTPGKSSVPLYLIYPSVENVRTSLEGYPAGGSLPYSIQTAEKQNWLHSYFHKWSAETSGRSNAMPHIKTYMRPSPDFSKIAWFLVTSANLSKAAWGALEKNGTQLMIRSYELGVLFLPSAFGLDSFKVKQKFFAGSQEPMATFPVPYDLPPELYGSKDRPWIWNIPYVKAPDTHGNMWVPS
#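 Enzyme-compound mixtures sat 15 min at room temperature, followed by a 5 min reaction with 15 nM final substrate and 10 min with AlphaScreen beads. Recombinant human Tdp1 was used at 1 nM final.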
# TDP1 cell CPT: growth inhibition of DT40 Tdp1-/-;hTDP1 cells with camptothecin (screen for TDP1 inhibitors); chicken DT40 Tdp1-/-;hTDP1 cells + 20 nM CPT, ATP luminescence, 48 h; Potency, µM (doses to about 46.2 µM), usual class: inhibitors; 420,000 tested, 12% active; also: nearly all actives have a fitted effect of over 55% in size
#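 Cell growth measured by CellTiter-Glo luminescence after a minimum 48 h, 37 C compound exposure with 20 nM CPT in Tdp1-knockout DT40 cells stably expressing hTDP1, seeded 400/well; qHTS titration format.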
# TDP1 cell noCPT: qHTS for Inhibitors of human tyrosyl-DNA phosphodiesterase 1 (TDP1): qHTS in cells in absence of CPT; DT40 Tdp1-/- hTDP1 cells, no CPT, ATP luminescence, 48 h; AID 686978, 2013; 420,000 tested, 15% active; Potency, µM (top dose mostly 46.2 µM), hits mostly inhibitors; also: nearly all actives have a fitted effect of over 55% in size
#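 Growth kinetics read by CellTiter-Glo luminescence after ≥48 hr at 37 °C. Cells: DT40 Tdp1-/- stably carrying human TDP1, 400 per well, compound exposure in the absence of CPT (DMSO vehicle).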
# A number is an active result; n = inactive; u = inconclusive; x = no result shown. This is a sample that favours compounds with a hit; in the whole collection about 19% have one here. Unless noted, calls follow the shape of the dose curve; as a rule, active = well fitted curve in the direction sought with a large enough effect; inconclusive = small, poorly fitted or top-dose-only effect, or another doubt; inactive = no such curve, though single readings can be large; an effect the other way counts as inactive or inconclusive.
SMILES,TGFb SMAD3 inh,IL1B secr inh,HepG2 viability,TDP1 inh,TDP1 cell CPT,TDP1 cell noCPT
COc1ccc(C(=O)C2CCCN(Cc3cnc(C)s3)C2)c(OC)c1 (stereo not drawn),n,-63.7,n,n,16.4µM,8.2µM
O=C1CN=C(c2ccccc2)c2cc(Cl)ccc2N1CC1CC1,x,x,x,x,u,24µM
C[C@]12Cc3nonc3C[C@@H]1CC[C@@H]1[C@@H]2CC[C@@]2(C)[C@H]1CC[C@]2(C)O,x,x,x,x,n,u
Cc1c(Cl)cccc1NC(=O)c1oc2ccc(S(=O)(=O)N3CCC4(CC3)OCCO4)cc2c1C,n,x,n,n,4.11µM,4.11µM
Cn1c(=O)oc2cc(S(=O)(=O)N3CCC(C(=O)N4CCN(c5ccccc5)CC4)CC3)ccc21,n,n,n,n,u,21µM
COc1cc(C)c(CNCCc2c[nH]c3ccccc23)cc1C,u,-72,11µM,x,8.2µM,7.3µM
CC(C)COC(=O)n1c(=O)oc2cc(S(=O)(=O)N3CCCCC3)ccc21,u,n,n,n,u,u
N[C@@H](CCCCP(=O)(O)O)C(=O)O,x,x,x,n,n,n
CC(C)(C)C(=O)OC1=CN(Cc2ccccc2)S(=O)(=O)c2ccccc21,n,x,n,n,n,u
COc1ccc(N2C(=O)CS(=O)C(c3ccccc3)C2=O)cc1 (stereo not drawn),u,n,n,n,u,20.6µM
CCN1C(=O)c2ccccc2Sc2ccc(C(=O)N3CCC4(CC3)OCCO4)cc21,n,n,n,n,u,13µM
C[C@H](CCC(=O)O)[C@H]1CC[C@H]2[C@@H]3C(=O)C[C@@H]4CC(=O)CC[C@]4(C)[C@H]3CC(=O)[C@]12C,n,n,n,n,u,n
CCC(C)C(=O)c1c(O)c(C)c2oc3c(C)c(O)c(C(=O)C(C)CC)c(O)c3c2c1O (stereo not drawn),x,x,x,n,u,u
c1ccc(N=NNc2ccccc2)cc1,x,x,x,n,x,x
CCn1ccnc1CN1CCCC(C(=O)c2ccc(SC)cc2)C1 (stereo not drawn),n,n,n,n,u,18.4µM
OC(Cn1c2ccccc2c2ccccc21)C[n+]1cccc2ccccc21 (stereo not drawn),u,-68,n,n,18µM,16µM
C[C@@H]1C[C@@H]([C@H](O)CC2CC(=O)NC(=O)C2)C(=O)[C@@H](C)C1,1µM,-58,n,n,0.16µM,0.16µM
O=c1[nH]c(=S)n(-c2ccc(Cl)cc2)c(O)c1C=Nc1ccc(N2CCOCC2)cc1,n,n,n,n,n,n
COc1cc2c(cc1OC)C(C(=O)NC(C)C)C1CCCCN1C2=O (stereo not drawn),n,n,n,n,n,n
O=C(Oc1ccccc1)N1CCC2(CCCN(Cc3ccccc3)C2)CC1,x,x,x,x,n,u
O=C(c1ccc(C(F)(F)F)cc1)C1CCCN(Cc2ccncc2)C1 (stereo not drawn),n,n,n,n,10.3µM,10.3µM
Cc1c(C(=O)NCCC2=CCCCC2)oc2ccc(S(=O)(=O)N3CCC4(CC3)OCCO4)cc12,n,-66.2,n,n,18.4µM,23.1µM
COc1cccc(C(C(=O)NCc2ccco2)N(Cc2ccco2)C(=O)Cn2nnc3ccccc32)c1 (stereo not drawn),n,n,n,n,u,u
CC1CCC2C(C)C(=O)OC3O[C@]4(C)CCC1[C@@]32OO4 (stereo partly drawn),x,x,x,n,x,x
Oc1ccc2c3c1O[C@H]1c4oc5ccccc5c4C[C@@]4(O)C(C2)N(CC2CC2)CC[C@]314,x,x,x,n,u,u
SMILES,TGFb SMAD3 inh,IL1B secr inh,HepG2 viability,TDP1 inh,TDP1 cell CPT,TDP1 cell noCPT
COc1ccc2c3c1OC1C(O)C=CC4C(C2)[N+](C)(C)CCC341 (stereo not drawn),n,n,n,x,n,n
COc1ccc(-c2nn3c(=O)cc(CN4CCN(C(=O)COc5ccc(F)cc5)CC4)nc3s2)cc1,n,x,n,n,n,u
C=CCn1c(O)c(/C=C2/C=CC=N2)c(=O)[nH]c1=O,u,n,n,n,u,u
C[C@H](CCC(=O)O)[C@H]1CC[C@@H]2[C@H]3CC[C@H]4C[C@H](O)CC[C@]4(C)[C@@H]3CC[C@@]21C,x,x,x,u,n,n
COc1ccc2c3c1O[C@H]1C(=O)CC[C@@]4(O)C(C2)N(CC2CC2)CCC314 (stereo partly drawn),x,x,x,n,x,x
CC(C)C1CN1CC(O)Cn1ccnc1[N+](=O)[O-] (stereo not drawn),n,n,n,x,18.4µM,u
CC(C(=O)c1c[nH]c2ccccc12)N1CCc2ccccc2C1 (stereo not drawn),n,n,n,n,16.4µM,u
CN(C)C1CSSSC1,x,x,x,n,x,x
CC1CC[C@@]2(NC1)OC1CC3C4CC[C@@H]5CC(O)CC[C@@]5(C)C4CC[C@]3(C)C1C2C (stereo partly drawn),x,x,x,n,x,x
C[C@]12CCC3C(CC[C@H]4C[C@@H](O)CC[C@]34C)[C@@H]1CCC2=O (stereo partly drawn),x,x,x,n,27µM,30µM
Cc1cccc(OP(=O)(Oc2ccccc2)OC(c2ccccc2)C(F)(F)F)c1 (stereo not drawn),n,n,n,n,n,18.4µM
NCCc1cc(O)c(O)cc1O,n,n,n,0.25µM,5.2µM,3.7µM
CC1(C)C(O)CC(=O)[C@]2(C)C1CC(=O)[C@]1(C)C2CC[C@@]2(C)C(c3ccoc3)OC(=O)C3O[C@@]321 (stereo partly drawn),x,x,x,n,n,n
CCNC(=O)O/N=C(\C)c1sc(-c2ccc(Cl)cc2)nc1C,n,n,n,n,25.9µM,18.4µM
O=Cc1ccc(Cl)cc1Cl,x,x,x,n,x,x
O=C1CN=C(c2ccccc2Cl)c2cc(Cl)ccc2N1Cc1cccc(Cl)c1,n,x,n,n,21µM,u
Cc1ccc(-n2nc3c(=O)n(CC(=O)NCC(C)c4ccccc4)nc(C)c3c2C)cc1 (stereo not drawn),n,x,n,n,20.6µM,u
CCCCC/C(=N\O)c1c[nH]c2ccccc12,u,n,n,n,n,n
CC(Cl)CCl (stereo not drawn),x,x,x,n,x,x
COc1cccc(CNCCc2ccccc2)c1OC,n,n,n,n,n,n
Cc1[nH]nc2c1C1(CCC(c3ccccc3)CC1)C(C#N)=C(N)O2 (stereo not drawn),n,n,n,n,u,n
O=c1[nH]c(O)c(/C=C2\C=Nc3ccc(OCc4ccccc4)cc32)c(=O)[nH]1,n,n,n,x,n,u
Cc1ccc(-c2nc(S(=O)(=O)c3ccccc3)c(SCC(=O)NC3CCCCC3)o2)cc1,n,x,n,n,13µM,u
CCC(=O)O[C@@H]1[C@@H](OC(C)=O)[C@@]2(O)C(C[C@H](O)C2(C)C)[C@](C)(O)[C@H]2CC[C@@H]3[C@@H](O)[C@]12C[C@@]3(C)O (stereo partly drawn),n,n,n,n,n,n
C[C@]12CC[C@@H](O)C[C@H]1CC[C@@H]1[C@@H]2CC[C@]2(C)C(=O)CC[C@@H]12,u,n,n,x,u,u

# Source: PubChem BioAssay
